Source: PubChem BioAssay (Tox21)
Inconclusive results are not listed. A call without a number means that no potency is given here. The source made the active and inactive calls. Calls come from the whole dose curve.

Experiment: qHTS assay for small molecule agonists of the antioxidant response element (ARE) signaling pathway - cell viability counter screen (AID 743203); note: nearly all actives have a fitted effect of over 55% in size
Conditions: ARE-bla HepG2 viability, CellTiter-Glo luminescence, 16 h; series mostly up to 73.3 µM
Excerpt: National Center for Advancing Translational Sciences [NCATS]
NIH Chemical Genomics Center [NCGC]
U.S. Environmental Protection Agency [EPA]
National Institutes of Environmental Health Sciences [NIEHS]
National Toxicology Program [NTP]
U.S. Food and Drug Administration [FDA]
Oxidative stress has been implicated in the pathogenesis of a variety of diseases ranging from cancer to neurodegeneration. The antioxidant response element (ARE) signaling pathway plays an important role in the amelioration of oxidative stress. The CellSensor ARE-bla HepG2 cell line (Invitrogen) can be used for analyzing the Nrf2/antioxidant response signaling pathway. Nrf2 (NF-E2-related factor 2) and Nrf1 are transcription factors that bind to AREs and activate these genes. The CellSensor ARE-bla Hep G2 cell line contains a beta-lactamase reporter gene under control of the Antioxidant Response Element (ARE) stably integrated into HepG2 cells. The activation of the report gene under culture conditions can be detected by fluorescence intensity. This cell line has been used to screen the Tox21 10K compound library to identify agonists that induce oxidative stress. The cytotoxicity of the Tox21 compound library against the ARE-bla cell line was tested in parallel by measuring the cell viability using CellTiter-Glo assay (Promega, Madison, WI) in the same wells.
Tox21 Assay Protocol Summary:
ARE-bla HepG2 cells were dispensed at 2,000 cells/5 ul/well in 1536-well white wall/solid bottom plates using a Multidrop Combi (ThermoFisher Scientific, Waltham, MA) dispenser. After the assay plates were incubated at 37C/5% CO2 for 5 hrs, 23 nL of compounds dissolved in DMSO, positive controls or DMSO only was transferred to the assay plate by a pintool work station (Kalypsys, San Diego, CA). The plates were incubated at 37C/5% CO2 for 16 hrs, followed by addition of 4 ul/well of CellTiter-Glo reagent into the assay plates using a Flying Reagent Dispenser (Aurora Discovery, San Diego, CA). After 30 min incubation at room temperature, the luminescence intensity in the assay plates was measured using a ViewLux (PerkinElmer, Shelton, CT) plate reader.

SMILES | Potency
CSc1ccc(C(=O)C(C)(C)N2CCOCC2)cc1 | inactive
CC1COC2(c3ccccc3Cl)c3cc(Cl)ccc3NC(=O)CN12 (stereo not given) | inactive
ClC(Cl)C(Cl)Cl | inactive
CCCCCCI | inactive
O=C(O)C(Br)CBr (stereo not given) | inactive
O=NN1CCCCC1 | inactive
CCCCC(=O)Cl | inactive
C(CCOCC1CO1)COCC1CO1 (stereo not given) | inactive
COc1cc(OC)nc(Sc2cccc(Cl)c2C(=O)O)n1 | inactive
Cc1cccc(C#N)c1 | inactive
CC(Oc1ccc(Oc2ncc(C(F)(F)F)cc2Cl)cc1)C(=O)O (stereo not given) | inactive
CNC(=O)N(C)c1nc2ccccc2s1 | inactive
COC(=O)C1=CCCN(C)C1 | inactive
O=C(NCO)NCO | inactive
N#CCCC#N | inactive
Cc1ncc2n1-c1ccc(Cl)cc1C(c1ccccc1F)=NC2 | inactive
CCOP(=S)(Oc1cnc(C(C)(C)C)nc1)OC(C)C (stereo not given) | inactive
CCOP(=S)(OCC)SCSP(=S)(OCC)OCC | inactive
CCOP(=S)(OCC)Oc1cc(-c2ccccc2)on1 | inactive
[As]#[In] | inactive

SMILES | Potency
CCN(CC)CCOC(=O)C(C)(c1ccccc1)c1ccccc1 | inactive
N#CC(O)c1ccccc1 (stereo not given) | inactive
CC1(C)COP(Oc2ccccc2)OC1 | inactive
OCCBr | inactive
COP(=S)(OC)Oc1c(Cl)cc(C)cc1Cl | inactive
CNCC(=O)c1ccc(O)c(O)c1 | inactive
O=C1c2ccccc2C(=O)c2ccccc21 | inactive
OCCSCSCCO | inactive
NC1=NC(=O)C(c2ccccc2)O1 (stereo not given) | inactive
CN(C)CCc1ccc(O)cc1 | inactive
CC(=O)CCc1ccc2c(c1)OCO2 | inactive
CCN(CC)c1nc(C)cc(OP(=S)(OC)OC)n1 | inactive
CCC(Cl)[N+](=O)[O-] (stereo not given) | inactive
COP(N)(=S)Oc1ccccc1C(=O)OC(C)C (stereo not given) | inactive
CC(=O)[C@H]1CC[C@H]2[C@@H]3CC[C@H]4C[C@H](O)CC[C@]4(C)[C@H]3C(=O)C[C@]12C | inactive
CC1CN1P(=O)(N1CC1C)N1CC1C (stereo not given) | inactive
Cc1ccccc1CO[C@@H]1C[C@@]2(C(C)C)CC[C@]1(C)O2 | inactive
CCC#N | inactive
N#Cc1c(Cl)cccc1Cl | inactive
COc1cc(OC)nc(NC(=O)NS(=O)(=O)c2ncccc2OCC(F)(F)F)n1 | inactive
